# IDE exosite inh: exo-site inhibitors of human insulin-degrading enzyme; P14735; purified IDE, FL-6b probe fluorescence polarization; hits give low values; z-score at 20 µM; actives 6.3% (n = 17,000);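 active = z-score of -3 or lower, meaning strong loss of probe binding signal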;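 also: His-tagged human IDE residues 42-1019 made in E. coli with 30 nM FL-6b probe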
# Target sequence (P14735 42-1019 limits assumed): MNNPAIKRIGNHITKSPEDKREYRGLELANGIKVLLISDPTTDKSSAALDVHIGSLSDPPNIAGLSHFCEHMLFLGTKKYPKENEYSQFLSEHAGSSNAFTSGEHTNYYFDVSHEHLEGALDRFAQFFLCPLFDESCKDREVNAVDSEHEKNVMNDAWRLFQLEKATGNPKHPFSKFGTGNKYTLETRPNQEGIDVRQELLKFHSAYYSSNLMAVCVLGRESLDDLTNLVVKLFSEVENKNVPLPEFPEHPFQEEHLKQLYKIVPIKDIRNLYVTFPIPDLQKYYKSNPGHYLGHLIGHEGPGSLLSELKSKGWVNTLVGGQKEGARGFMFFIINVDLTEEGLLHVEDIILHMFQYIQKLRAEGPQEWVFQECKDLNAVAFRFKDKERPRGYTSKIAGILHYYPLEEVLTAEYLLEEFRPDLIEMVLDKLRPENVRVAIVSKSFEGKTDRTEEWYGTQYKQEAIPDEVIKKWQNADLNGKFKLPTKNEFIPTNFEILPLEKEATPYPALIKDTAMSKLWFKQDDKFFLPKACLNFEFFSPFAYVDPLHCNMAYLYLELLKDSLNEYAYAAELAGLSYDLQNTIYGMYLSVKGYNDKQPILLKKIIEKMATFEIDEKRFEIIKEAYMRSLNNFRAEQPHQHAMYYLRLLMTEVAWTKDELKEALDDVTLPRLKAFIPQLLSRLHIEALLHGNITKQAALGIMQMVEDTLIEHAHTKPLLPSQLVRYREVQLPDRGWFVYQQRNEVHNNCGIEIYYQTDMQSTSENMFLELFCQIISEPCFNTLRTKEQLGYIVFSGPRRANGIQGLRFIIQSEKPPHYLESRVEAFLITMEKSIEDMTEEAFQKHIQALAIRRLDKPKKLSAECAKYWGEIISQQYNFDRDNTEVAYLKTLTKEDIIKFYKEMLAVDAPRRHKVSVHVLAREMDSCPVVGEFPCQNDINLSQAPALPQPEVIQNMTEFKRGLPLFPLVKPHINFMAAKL
# Active calls of the source: *. Only a selection was taken, and hits are over-represented in it overall.
SMILES,IDE exosite inh
CCCNC(=O)N1CC(=O)N2[C@H](CO)[C@H](c3ccc(-c4ccccc4)cc3)[C@@H]2C1,-2.2
N#Cc1cccc(-c2ccc([C@H]3[C@@H](CO)N4CCCCN(C(=O)Nc5ccc(F)cc5)C[C@@H]34)cc2)c1,2.3
O=C(CC1CC1)N1CC(=O)N2[C@H](C1)[C@@H](c1ccc(C#Cc3cccc(F)c3)cc1)[C@@H]2CO,-1.5
CC(C)(O)C#Cc1ccc([C@@H]2[C@@H](CO)N3CCCCN(C(=O)c4cccnc4)C[C@@H]23)cc1,3.4
Cc1cccc(-c2ccc([C@H]3[C@H](CO)N4C(=O)CN(C(=O)NC5CCCCC5)C[C@@H]34)cc2)c1,-16*
COc1cccc(NC(=O)Nc2ccc3c(c2)C(=O)N(C)C[C@H](OC)[C@H](C)CN[C@@H](C)CO3)c1,-1.9
O=C(C1CCCC1)N1CC(=O)N2[C@H](CO)[C@H](c3ccc(C#CC4CCCC4)cc3)[C@H]2C1,0.86
C/C=C/c1ccc([C@@H]2[C@H](CO)N[C@H]2CN(C(=O)c2ccccc2F)C(C)C)cc1,0.85
COCC(=O)N1CCCCN2[C@H](CO)[C@@H](c3ccc(C#Cc4ccccc4)cc3)[C@@H]2C1,-8.5*
O=C1CN(Cc2ccc(F)cc2)C[C@H]2[C@@H](c3ccc(-c4cccnc4)cc3)[C@H](CO)N12,0.5
O=C(c1cccnc1)N1CC(=O)N2[C@@H](CO)[C@@H](c3ccc(-c4ccc(F)cc4)cc3)[C@@H]2C1,0.84
CCCNC(=O)N(C)C[C@H]1Oc2ncc(C#CC3CCCCC3)cc2C(=O)N([C@@H](C)CO)C[C@H]1C,-1.1
O=C(c1ccccc1F)N1CC(=O)N2[C@@H](CO)[C@@H](c3ccc(-c4cccnc4)cc3)[C@@H]2C1,-1.4
CC(=O)N1CC(=O)N2[C@H](CO)[C@H](c3ccc(-c4ccc(C#N)cc4)cc3)[C@@H]2C1,1.4
CN1c2ccc(-c3ccccc3)cc2[C@@H]2[C@@H](CCN2C(=O)NC2CCCCC2)[C@H]1CO,2.4
N#C[C@H]1[C@@H](c2ccccc2-c2ccccc2F)[C@@H](CO)N1C(=O)C1CC1,1.7
Cc1ccccc1S(=O)(=O)N1CC(=O)N2[C@H](CO)[C@@H](c3ccc(C#CC4CC4)cc3)[C@H]2C1,1.4
O=C(C1CCCCC1)N1CC(=O)N2[C@H](CO)[C@@H](c3ccc(-c4cccnc4)cc3)[C@H]2C1,-0.58
CCS(=O)(=O)N1CC(=O)N2[C@@H](CO)[C@H](c3ccc(C#Cc4ccc(F)cc4)cc3)[C@@H]2C1,3.8
COc1ccc([C@H]2C/C=C\C[C@H](c3ccc(F)cc3)NC(=O)CCC(=O)N2)c(OC)c1,0.73
O=C(Cc1cccnc1)N1CC(=O)N2[C@H](CO)[C@@H](c3ccc(/C=C/c4ccccc4)cc3)[C@@H]2C1,-0.7
C/C=C/c1ccc([C@H]2[C@@H](CO)N(c3ncc(CC)s3)[C@H]2C#N)cc1,1.3
CCC(=O)N1CC2(CCN(Cc3ccc(Cl)cc3)CC2)c2c(n(C)c3cc(OC)ccc23)[C@H]1CO,-1.2
COc1cccc(S(=O)(=O)N[C@H]2CC[C@@H](CC(=O)NC3Cc4ccccc4C3)O[C@H]2CO)c1,0.91
O=C(c1cccnc1)N1CCCCN2[C@H](CO)[C@H](c3ccc(C#Cc4cccnc4)cc3)[C@@H]2C1,-4.3*
SMILES,IDE exosite inh
COc1ccccc1-c1ccc([C@H]2[C@H](C#N)N(C(=O)CN(C)C)[C@H]2CO)cc1,-14*
CCCC#Cc1ccc([C@H]2[C@@H](CO)N3CCCCN(C(=O)NC4CCCC4)C[C@H]23)cc1,-3.2*
COc1cccc(C#Cc2ccc([C@H]3[C@@H](CO)N4C(=O)CN(C(=O)Cc5ccccc5)C[C@@H]34)cc2)c1,1.4
CNC(=O)C[C@@H]1CC[C@H]2[C@@H](COc3ccc(NC(=O)c4ccccc4F)cc3C(=O)N2C)O1,-0.68
COCC(=O)N1CCCCN2[C@@H](CO)[C@H](c3ccc(-c4ccc(OC)cc4)cc3)[C@@H]2C1,0.91
O=C(c1ccc(F)cc1)N1CC(=O)N2[C@@H](CO)[C@H](c3ccc(C#CC4CC4)cc3)[C@@H]2C1,-0.68
O=C(c1cccnc1)N1CCCCN2[C@H](C1)[C@@H](c1ccc(C#Cc3ccccn3)cc1)[C@@H]2CO,-3.8*
O=C(C1CC1)N1CC(=O)N2[C@H](C1)[C@H](c1ccc(C#CCc3ccccc3)cc1)[C@@H]2CO,-4.6*
O=C(C[C@@H]1C[C@@H]2c3cc(NC(=O)C4CCOCC4)ccc3O[C@@H]2[C@H](CO)O1)NCCN1CCCCC1,0.57
COc1ccc2c3c(n(C)c2c1)[C@@H](CO)N(Cc1cccnc1)CC31CCN(C(=O)NC(C)C)CC1,-5.9*
O=C1CNC[C@H]2[C@@H](c3ccc(C#CC4CCCC4)cc3)[C@@H](CO)N12,4.6
CN(C)C(=O)c1ccc(-c2ccccc2[C@@H]2[C@@H](CO)N(C(=O)C3CC3)[C@H]2C#N)cc1,-0.73
CN1C(=O)c2cc(NC(=O)c3cnccn3)ccc2OC[C@H]2O[C@@H](CC(=O)N[C@H]3CCN(Cc4ccccc4)C3)CC[C@H]21,0.95
CC(C)(O)C#Cc1ccc([C@H]2[C@@H](CO)N3CCCCN(S(C)(=O)=O)C[C@H]23)cc1,0.27
COc1ccc(-c2ccc([C@@H]3[C@H]4CN(C(=O)C5CCOCC5)CC(=O)N4[C@H]3CO)cc2)cc1,-1.5
COc1ccc(C#Cc2ccc([C@@H]3[C@@H](CO)N4C(=O)CN(C(=O)Nc5ccccc5F)C[C@H]34)cc2)cc1,2.2
N#C[C@H]1[C@@H](c2ccccc2-c2ccccc2F)[C@H](CO)N1C(=O)c1cccc(F)c1,1.1
Cc1ccc(-c2ccc([C@H]3[C@@H](CO)N4CCCCN(Cc5cncnc5)C[C@H]34)cc2)cc1,-0.17
CC(=O)N1CCCCN2[C@H](C1)[C@H](c1ccc(-c3ccc(C)cc3)cc1)[C@@H]2CO,-1.8
O=C1CNC[C@H]2[C@H](c3ccc(C#CC4CCCC4)cc3)[C@@H](CO)N12,5.2
COc1cccc(C(=O)N2C[C@@H]3[C@H](c4ccccc42)[C@H](CO)N3C(=O)c2cccc(F)c2)c1,1.8
COCC(=O)N1CCCCN2[C@@H](CO)[C@H](c3ccc(C#Cc4ccccc4)cc3)[C@@H]2C1,-11*
COc1cccc(-c2ccc([C@@H]3[C@@H](CO)N4C(=O)CN(C(=O)C5CC5)C[C@@H]34)cc2)c1,-15*
Cn1cnc(S(=O)(=O)N2CCCCN3[C@H](CO)[C@@H](c4ccc(-c5ccccc5F)cc4)[C@@H]3C2)c1,-11*
COc1ccccc1NC(=O)N1CC(=O)N2[C@H](CO)[C@@H](c3ccc(-c4ccc(F)cc4)cc3)[C@H]2C1,1.1
SMILES,IDE exosite inh
COc1ccc(C#Cc2ccc([C@@H]3[C@@H](CO)N4C(=O)CN(C(=O)c5cccnc5)C[C@@H]34)cc2)cc1,2.1
CCCC#Cc1ccc([C@@H]2[C@H](CO)N3C(=O)CN(C(=O)c4ccccn4)C[C@@H]23)cc1,-3.2*
COc1cccc(NC(=O)N2CC(=O)N3[C@H](CO)[C@H](c4ccc(C#CCC5CCCC5)cc4)[C@@H]3C2)c1,0.7
CO[C@@H]1CN(C)C(=O)c2ccc(NC(=O)C3CCC3)cc2OC[C@H](C)N(Cc2ccccn2)C[C@H]1C,0.19
CO[C@H]1CN(C)C(=O)c2ccc(NC(=O)c3cc(C)on3)cc2OC[C@H](C)NC[C@@H]1C,1.9
COc1cccc(-c2ccc([C@H]3[C@H]4CN(CC5CC5)CCCCN4[C@H]3CO)cc2)c1,-4.1*
O=C(C1CCC1)N1CC(=O)N2[C@H](CO)[C@@H](c3ccc(-c4cccnc4)cc3)[C@@H]2C1,-1.9
CN(C)CC#Cc1ccc([C@@H]2[C@@H](CO)N3CCCCN(C(=O)CN(C)C)C[C@H]23)cc1,1.4

# From PubChem BioAssay
